The record followed here is PubChem BioAssay (NCI).

Compounds without any hit were thinned out: in the full panel of roughly 79,000, 15% have a hit. Unmarked numbers belong to inactive results. The source made the active and inactive calls. Rule as the data show it: active = growth inhibition above about 70%; inactive = the rest.

The nature of experiment [1]: NCI Yeast Anticancer Drug Screen. Data for the rad50 strain (AID 155).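 Also: 0% = growth of vehicle-only cultures of the same strain.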 The settings on record: S. cerevisiae rad50 strain growth inhibition; at 50.0 µM; hits give high values. The procedure, abridged: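 Genetically altered yeast (DNA repair pathway); compound treatment; growth inhibition vs vehicle ctrl.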
The nature of experiment [2]: NCI Yeast Anticancer Drug Screen. Data for the mec2-1 strain (AID 157). As to conditions: S. cerevisiae mec2-1 strain, at 50.0 µM, hits give high values. The procedure, abridged: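 Strain: mec2-1 (DNA repair/cell cycle alteration). Compound exposure, then growth measured; inhibition expressed relative to vehicle.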
A short description of experiment [3]: NCI Yeast Anticancer Drug Screen. Data for the sgs1 mgt1 strain (AID 161).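 Also: 0% = growth of cultures given vehicle only.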 As to conditions: S. cerevisiae sgs1 mgt1 strain, at 50.0 µM, hits give high values. Summed up: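 Inhibition of yeast growth, normalised to vehicle-treated controls, is reported for a strain bearing genetic alterations in DNA damage repair.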
Experiment [4] can be described thus: NCI Yeast Anticancer Drug Screen. Data for the cln2 rad14 strain (AID 165).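 Also: 0% = growth equal to vehicle treated cultures.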 The settings on record: S. cerevisiae cln2 rad14 strain, at 50.0 µM, hits give high values. Summed up:
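Compounds are applied to the cln2 rad14 yeast strain, and growth is then compared with that of vehicle-treated cultures to give inhibition.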

Experiment [5] in a line: NCI Yeast Anticancer Drug Screen. Data for the bub3 strain (AID 167). As to conditions: S. cerevisiae bub3 mutant strain, at 50.0 µM, hits give high values. The procedure, abridged: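 Yeast carrying a defined mutation is treated with each compound, and growth is compared with that of vehicle-exposed cells to give inhibition.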
Experiment [6] can be described thus: NCI Yeast Anticancer Drug Screen. Data for the mlh1 rad18 strain (AID 175). The settings on record: S. cerevisiae mlh1 rad18 strain growth inhibition; at 50.0 µM; hits give high values. Summed up: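 Read-out is yeast growth inhibition, calculated against vehicle-only controls. The compound was applied to a strain engineered with DNA damage repair alterations.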

In the case of `CSc1nc2[nH]ncc2c(=O)[nH]1`, the growth inhibition in experiment [1] was -19.8%; in experiment [2], 5.85%; in experiment [3], 15.4%; in experiment [4] it was -40.6%; in experiment [5], -3.05%; in experiment [6], -6.15%.

As to `Oc1ccc(N=Cc2ccc(OCc3ccccc3)cc2)cc1`, the growth inhibition is 2.5% in experiment [1]; -29.9% in experiment [2]; 15.2% in experiment [3]; 0.25% in experiment [4]; 2.55% in experiment [5]; -4.1% in experiment [6].

Consider `CCOC(=O)c1ccc(NC(=O)Nc2nccs2)cc1`, for which the growth inhibition in experiment [1] was -2.95%; in experiment [2], -10.8%; in experiment [3], 29.4%; in experiment [4], 11.2%; in experiment [5], -12.4%; in experiment [6] it was 6.1%.

With `CC(C)C(=O)OCCOc1ccc(C(C)(C)C)cc1`, the growth inhibition is 6.35% in experiment [1]; 3.1% in experiment [2]; 6.9% in experiment [3]; -5.2% in experiment [4]; 15% in experiment [5]; 13.7% in experiment [6].

With `COc1cccc(C(=O)NNC(=O)c2cccc3ccccc23)c1`, the growth inhibition in experiment [1] is -47.2%; in experiment [2], -59.1%; in experiment [3], -26.8%; in experiment [4], -10.4%; in experiment [5], -34.2%; in experiment [6], -20.9%.

For `Cc1ccc([N+](=O)[O-])c(C)n1`, the growth inhibition in experiment [1] was 19.1%; in experiment [2] it was -23.1%; in experiment [3], 6.2%; in experiment [4] it was 27.1%; in experiment [5], -4.4%; in experiment [6], 23.4%.

`OCC(O)COc1ccc(Cl)cc1Cl` (configuration not stated): the growth inhibition in experiment [1] was 22.2%; in experiment [2], 6.25%; in experiment [3] it was 25.8%; in experiment [4], 8.85%; in experiment [5] it was 10.1%; in experiment [6] it was 16.8%.

On to `O=C(CC(CC(=O)c1ccccc1)c1ccccn1)c1ccccc1`, for which the growth inhibition is -16.6% in experiment [1]; -20.2% in experiment [2]; -28.1% in experiment [3]; -33% in experiment [4]; 4.65% in experiment [5]; -42.1% in experiment [6].

Turning to `O=C1NCC2CCCC1C2` (configuration not stated), the growth inhibition in experiment [1] was 6.5%; in experiment [2], -8.15%; in experiment [3], -9.3%; in experiment [4], -40.9%; in experiment [5], -13.4%; in experiment [6], 1.7%.

In the case of `Nc1ncnc(Nc2ccc(C(F)(F)F)cc2)n1`, the growth inhibition was 44% in experiment [1]; 8.35% in experiment [2]; 1.35% in experiment [3]; 13.2% in experiment [4]; 25.6% in experiment [5]; 17.9% in experiment [6].

As to `NNc1ncccn1`, the growth inhibition in experiment [1] was 6.45%; in experiment [2], -1.15%; in experiment [3], 31.4%; in experiment [4] it was -3.35%; in experiment [5], -10%; in experiment [6], -0.75%.

As for `O=C(NC1CCCCC1)c1ccc(Cl)cc1`, the growth inhibition in experiment [1] is 4.55%; in experiment [2], -6.7%; in experiment [3] it was -20.1%; in experiment [4] it was 12.7%; in experiment [5], -17.6%; in experiment [6], -1.85%.

For the compound `Cc1ccc(NC(=O)c2ccccc2Cl)cc1`, the growth inhibition in experiment [1] was 12.4%; in experiment [2], -4.35%; in experiment [3], -13.3%; in experiment [4], -42%; in experiment [5] it was -6.3%; in experiment [6], 6.05%.

In the case of `Cc1c(Cl)cccc1N=C=S`, the growth inhibition in experiment [1] was -9.85%; in experiment [2] it was -24%; in experiment [3], 15.4%; in experiment [4], 11.5%; in experiment [5], -0.95%; in experiment [6], 8.7%.

`Cc1ccc(S(N)(=O)=O)cc1Cl`: the growth inhibition in experiment [1] is 10.1%; in experiment [2] it was -20.1%; in experiment [3], 13.2%; in experiment [4], 5.8%; in experiment [5], -1.5%; in experiment [6], 16.6%.

Consider `Cc1[nH]n(-c2ccccc2)c(=O)c1C=NC(=S)C(N)=S`, for which the growth inhibition in experiment [1] was -24.4%; in experiment [2], -22.9%; in experiment [3] it was -20.4%; in experiment [4] it was -19.1%; in experiment [5] it was -54.4%; in experiment [6], -20.5%.

Take `CC(=O)OCC1OC(n2cnc3c(=S)nc(N)[nH]c32)C(OC(C)=O)C1OC(C)=O` (configuration not stated): the growth inhibition in experiment [1] is 73% (active); in experiment [2], 42%; in experiment [3] it was 48.5%; in experiment [4], -12.4%; in experiment [5], 11.1%; in experiment [6], 24.6%.

`CC(=O)c1cccc(O)c1`: the growth inhibition in experiment [1] was 5.8%; in experiment [2], -8.85%; in experiment [3] it was 6.65%; in experiment [4], 1.1%; in experiment [5] it was -5.1%; in experiment [6], 17.7%.

For the compound `COC1OC(C(O)C(O)CO)C(O)C(O)C1O` (configuration not stated), the growth inhibition is 14.3% in experiment [1]; -5.7% in experiment [2]; 11.8% in experiment [3]; -55.7% in experiment [4]; -3.65% in experiment [5]; 11.7% in experiment [6].

For `CCCCCCCCCc1ccc(OC(C)=O)cc1`, the growth inhibition in experiment [1] is 99.3% (active); in experiment [2] it was 97.2% (active); in experiment [3], 42.2%; in experiment [4], 98% (active); in experiment [5] it was 94.2% (active); in experiment [6], 98.4% (active).

Take `O=C(Nc1ccccc1)c1ccco1`: the growth inhibition in experiment [1] is 12.3%; in experiment [2], 33.2%; in experiment [3], 13.8%; in experiment [4] it was -0.6%; in experiment [5], -1.55%; in experiment [6] it was 11.2%.

Consider `Nc1ncnc(Nc2ccccc2)n1`, for which the growth inhibition is -6.05% in experiment [1]; -28.1% in experiment [2]; -4.1% in experiment [3]; 15.1% in experiment [4]; -5.8% in experiment [5]; 7.1% in experiment [6].
